Structures can show the parent of a compound that is named as a salt. ± gives the uncertainty stated by the source.

This experiment concerns NCC-PMP1-C1. Briefly: cell viability relative to DMSO control; higher = less growth inhibition. The note with it: 10 µM; 72 h. The method, then: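 NCC-PMP1-C1 pseudomyxoma peritonei cells were seeded in 384-well plates coated with Matrigel and MEF (1e4 cells). Viability was read after 72 h by CCK-8 and expressed as % of the DMSO control, mean ± SD of duplicates.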
As for `Cc1ccc(S(=O)(=O)Nc2nc3ccccc3nc2Nc2ccc3nsnc3c2)cc1` [XL147 analog], the cell viability worked out at 96.2 ± 9%.
With `Nc1nc(F)nc2c1ncn2[C@@H]1O[C@H](COP(=O)(O)O)[C@@H](O)[C@@H]1O` [Fludarabine Phosphate] the figure was -11.4 ± 1.5%.
As to `Cc1ccc(NC(=O)c2ccc(CN3CCN(C)CC3)cc2)cc1Nc1nccc(-c2cccnc2)n1` [Imatinib Mesylate (STI571)], the cell viability was 75.2 ± 4.4%.
Under `C=CC(=O)N1CCC[C@@H](n2nc(-c3ccc(Oc4ccccc4)cc3)c3c(N)ncnc32)C1` stands 59 ± 5.5%; under `Cc1cc(Nc2ncc(Cl)c(Nc3ccccc3S(=O)(=O)C(C)C)n2)c(OC(C)C)cc1C1CCNCC1` [Ceritinib (LDK378)], -3.34 ± 0.36%.
With `O=S(=O)(O)CCS` [Mesna] the figure was -9.24%; with `Nc1ccn([C@@H]2O[C@H](CO)[C@@H](O)C2(F)F)c(=O)n1` [Gemcitabine], 68.1 ± 11%.
Under `COC(=O)c1ccc2c(C(=Nc3ccc(N(C)C(=O)CN4CCN(C)CC4)cc3)c3ccccc3)c(O)[nH]c2c1` [Nintedanib (BIBF 1120)] stands 23.9 ± 1.6%.
Turning to `CNC(=O)c1cc(Oc2ccc(NC(=O)Nc3ccc(Cl)c(C(F)(F)F)c3)cc2)ccn1` [Sorafenib Tosylate], the cell viability worked out at 148 ± 14%.
With `Cc1nc(NC(=O)N2CCC[C@H]2C(N)=O)sc1-c1ccnc(C(C)(C)C(F)(F)F)c1` [Alpelisib] the figure was 56.6 ± 3%.
Under `CC1(COc2ccc3c(c2)ncn3-c2ccc3cccc(N4CCC(N)CC4)c3n2)COC1` stands 70 ± 8.6%; under `CS(=O)(=O)OCCCCOS(C)(=O)=O` [Busulfan], 121 ± 7.5%; under `C=C1C[C@@H]2CC[C@@]34C[C@H]5O[C@H]6[C@@H](O3)[C@H]3O[C@H](CC[C@@H]3O[C@H]6[C@H]5O4)CC(=O)C[C@@H]3[C@@H](OC)[C@@H](C[C@H](O)CN)O[C@H]3C[C@H]3O[C@@H](CC[C@@H]1O2)C[C@@H](C)C3=C` [Eribulin], 53.95 ± 0.3%.
With `CCS(=O)(=O)N1CCN(c2ccc(Nc3ncc(C(N)=O)c(NC4CC4)n3)cc2)CC1` the figure was 71.8 ± 3.5%; with `C/C(=C\c1csc(C)n1)[C@@H]1C[C@@H]2O[C@]2(C)CCC[C@H](C)[C@H](O)[C@@H](C)C(=O)C(C)(C)[C@@H](O)CC(=O)N1`, 73.7 ± 4.9%.
In the case of `CN1c2cc(O)c(N=NC(N)=O)cc2CC1S(=O)(=O)O` (stereo not given) [Carbazochrome sodium sulfonate (AC-17)], the cell viability amounted to 90.4 ± 9.1%.
Regarding `CCCCCCNC(=O)n1cc(F)c(=O)[nH]c1=O` [Carmofur], the cell viability was found to be 96.6 ± 12%.
Take `Fc1ccc(C(c2ccc(F)cc2)N2CCN(C/C=C/c3ccccc3)CC2)cc1` [Flunarizine 2HCl]: the cell viability turned out to be 99.6 ± 22%.
With `C[C@H](NC(=O)Cc1cc(F)cc(F)c1)C(=O)N[C@H](C(=O)OC(C)(C)C)c1ccccc1` the figure was 96.2 ± 2.6%.
As for `CN1CCN(c2ccc(C(=O)Nc3n[nH]c4ccc(Cc5cc(F)cc(F)c5)cc34)c(NC3CCOCC3)c2)CC1` [Entrectinib (RXDX-101)], the cell viability was -0.545 ± 0.059%.
Under `C[C@]1(O)C[C@@H](c2nc(-c3ccc4ccc(-c5ccccc5)nc4c3)c3c(N)nccn32)C1` [Linsitinib (OSI-906)] stands 58.9 ± 2.1%; under `S=c1[nH]cnc2nc[nH]c12` [Mercaptopurine (6-MP)], -6.45%; under `Nc1nc(F)nc2c1ncn2[C@@H]1O[C@H](CO)[C@@H](O)[C@@H]1O` [Fludarabine], 114 ± 29%.
With `O=C(CCCCCCC(=O)Nc1ccccc1)NO` [Vorinostat (SAHA, MK0683)] the figure was 27.7 ± 2.2%.
With `CN(Cc1cnc2nc(N)nc(N)c2n1)c1ccc(C(=O)N[C@@H](CCC(=O)O)C(=O)O)cc1` [Methotrexate] the figure was 110 ± 1.7%; with `Clc1ccc(C(c2ccccc2Cl)C(Cl)Cl)cc1` (stereo not given) [Mitotane], 106.8 ± 1%; with `Nc1nc(Cl)nc2c1ncn2[C@@H]1O[C@H](CO)[C@@H](O)[C@@H]1F` [Clofarabine], 112 ± 5.7%.
As for `FC(F)(F)c1ccc(/C=C/c2nc(COc3ccc(CCCCn4ccnn4)cc3)co2)cc1` [Mubritinib (TAK 165)], the cell viability came to 171 ± 3.5%.
On to `COc1cc([C@@H]2c3cc4c(cc3[C@@H](O[C@@H]3O[C@@H]5CO[C@@H](c6cccs6)O[C@H]5[C@H](O)[C@H]3O)[C@H]3COC(=O)[C@H]23)OCO4)cc(OC)c1O` [Teniposide], for which the cell viability is 13.5 ± 1.5%.
With `COc1c2occc2cc2ccc(=O)oc12` [Methoxsalen] the figure was 92.6 ± 16%; with `CC(=O)O[C@@]12CO[C@@H]1C[C@H](O)[C@@]1(C)C(=O)[C@H](O)C3=C(C)[C@@H](OC(=O)[C@H](O)[C@@H](NC(=O)OC(C)(C)C)c4ccccc4)C[C@@](O)([C@@H](OC(=O)c4ccccc4)[C@H]21)C3(C)C` [Docetaxel], 72.1 ± 2.1%; with `N=C(N)NC(=N)N1CCOCC1` [Moroxydine HCl], 104 ± 11%.
Under `O=c1[nH]c(=O)n([C@H]2C[C@H](O)[C@@H](CO)O2)cc1F` [Floxuridine] stands 108 ± 12%.
Under `COC(=O)C1=C(C#N)NC(C)=C(C(=O)OC(C)C)C1c1cccc([N+](=O)[O-])c1` (stereo not given) [Nilvadipine] stands 82.8 ± 3.3%; under `CNC(=O)c1ccc(-c2cnc3ncc(Cc4ccc5ncccc5c4)n3n2)cc1F`, 108 ± 9.8%; under `Nc1nnc(-c2cccc(Cl)c2Cl)c(N)n1` [Lamotrigine], 102.9 ± 0.8%.
For `CC[C@@]1(O)C(=O)OCc2c1cc1n(c2=O)Cc2cc3c(CN(C)C)c(O)ccc3nc2-1` [Topotecan HCl], the cell viability was determined as 55.8 ± 2.9%.
With `CNC(=O)c1cc(Oc2ccc(NC(=O)Nc3ccc(Cl)c(C(F)(F)F)c3)cc2)ccn1` [Sorafenib] the figure was -8.05 ± 0.27%; with `CO[C@H](C(=O)[C@@H](O)[C@@H](C)O)[C@@H]1Cc2cc3cc(O[C@H]4C[C@@H](O[C@H]5C[C@@H](O)[C@H](O)[C@@H](C)O5)[C@H](O)[C@@H](C)O4)c(C)c(O)c3c(O)c2C(=O)[C@H]1O[C@H]1C[C@@H](O[C@H]2C[C@@H](O[C@H]3C[C@](C)(O)[C@H](O)[C@@H](C)O3)[C@H](O)[C@@H](C)O2)[C@H](O)[C@@H](C)O1` [Mithramycin A], 7.11 ± 5.3%; with `CC1=C(CC(=O)O)c2cc(F)ccc2/C1=C\c1ccc([S+](C)[O-])cc1` (stereo not given) [Sulindac], 111 ± 29%.

Usually cell viability stands for a read-out of living cells in per cent, often relative to untreated cells.
